Hits are enriched below; roughly 2.4% of the tested compounds scored in any of these assays.
D2 antag: HTS Assay for Allosteric Antagonists of the Human D2 Dopamine Receptor: Primary Screen for Antagonists | D(2) dopamine receptor (Homo sapiens), P14416 | HEK293 TREx D2 cells, calcium flux, dopamine EC80 | inhibition, % at 10 µM | 2% of 340,000 active; in the data active means inhibition above about 30%; inactive means below that, where a call was filed; further: 0% is about no effect
Target sequence (P14416 whole entry, looked up): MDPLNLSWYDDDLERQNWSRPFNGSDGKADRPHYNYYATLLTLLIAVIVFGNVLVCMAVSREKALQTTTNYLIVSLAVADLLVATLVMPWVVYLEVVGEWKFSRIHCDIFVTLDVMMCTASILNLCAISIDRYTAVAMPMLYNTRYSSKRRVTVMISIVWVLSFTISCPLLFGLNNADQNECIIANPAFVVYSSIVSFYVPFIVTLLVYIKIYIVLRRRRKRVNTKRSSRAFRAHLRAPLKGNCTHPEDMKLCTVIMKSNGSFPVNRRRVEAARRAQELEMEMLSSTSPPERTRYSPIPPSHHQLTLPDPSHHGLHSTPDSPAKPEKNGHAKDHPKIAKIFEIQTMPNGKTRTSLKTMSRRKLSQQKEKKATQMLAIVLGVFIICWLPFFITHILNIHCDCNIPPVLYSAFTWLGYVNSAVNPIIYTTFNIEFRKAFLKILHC
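In this primary screen, negative modulation is detected by tracking calcium flux after an EC80 dopamine challenge in inducible HEK293 T-REx D2 cells preexposed to test compound for 180 s.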
D2 PAM-1: Beta-Arrestin HTS for Positive Allosteric Modulators of the Human D2 Dopamine Receptor: Potentiators | 0.23% of 360,000 active | potentiation, % (test concentration not listed) | DiscoveRx D2 beta-arrestin cells, luminescence, 90 min; 100% = 57 uM dopamine signal; in the data active means potentiation above about 50%; inconclusive means mostly about 30% to 49%
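PathHunter beta-arrestin assay in DiscoveRx D2 cells. Compounds were added with an EC20 of dopamine (50 nM final) for 90 min at 37 deg C. Luminescence was read 1 h after detection reagent, with 57 uM dopamine as the EC100 control.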
D2 ag-1: HTS Assay for Allosteric Agonists of the Human D2 Dopamine Receptor: Primary Screen for Agonists; HEK293 T-REx D2 cells, calcium flux agonist mode; activation, % at 2 µM; 0.53% of 340,000 active;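 active means activation over 3 SD above normal in the single-dose calcium agonist read, cut at about 30% in these data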; further: 0% is about no effect
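In this primary screen, compounds producing a positive calcium signal within 180 s of addition to tetracycline-induced, force-coupled HEK293 Trex D2 cells are flagged; cells are dye-loaded with a no-wash calcium kit beforehand.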
D2 PAM-2: HTS Assay for Positive Allosteric Modulators of the Human D2 Dopamine Receptor: Primary Screen for Potentiators; D(2) dopamine receptor (Homo sapiens), P14416; HEK293 T-REx D2, calcium flux, EC20 dopamine potentiation; potentiation, % at 10 µM; 0.34% of 340,000 active; AID 485347, 2010;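 active means potentiation over 3 SD above the plate norm, cut at about 30% in these data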; further: 0% is about no effect
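Calcium flux readout, no-wash dye, 1 read/s. Inducible HEK293 Trex D2 line, overnight 30 C. Compound alone 180 s (agonist flags), then EC20 dopamine, another 180 s to score potentiation.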
D2 ag-2: Beta-Arrestin HTS for Positive Allosteric Modulators of the Human D2 Dopamine Receptor: Agonists; D(2) dopamine receptor (Homo sapiens), P14416; activation, % (concentration not given with the values); DiscoveRx PathHunter D2 beta-arrestin, luminescence, 90 min; 100% = 57 uM dopamine signal; 0.084% of 360,000 active; AID 624465, 2012; in the data active means activation above about 40%; inconclusive means between about 15% and that limit
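DiscoveRx PathHunter D2 beta-arrestin cells (2,100/well) attached overnight, then compound-stimulated 90 min at 37 C in HBSS/10 mM HEPES/0.1% Tween-20 buffer; beta-galactosidase complementation read by luminescence after 1 h at ambient temperature. Dopamine 57 uM final (EC100) as control.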
Active calls of the source: *; ? = inconclusive; / = no result given; ! = a repeat was not active.

SMILES	D2 antag	D2 PAM-1	D2 ag-1	D2 PAM-2	D2 ag-2
Cc1cc(C)c(NC(=O)c2ccc(CN3CCc4ccccc4C3)cc2)c(C)c1	52*	-43	8	-24	-1
Cc1ccc(Nc2nc(N)nc(CN3CCN(C)CC3)n2)cc1	18	-17	0	-8	-1
CCOc1ccccc1Nc1nnc(-c2cc3cc(Cl)ccc3oc2=O)s1	/	/	2	2	/
O=C(CSc1nnc(-c2ccco2)n1-c1ccccc1)N1CCN(C(=O)c2ccco2)CC1	65*	1	2	/	-2
COc1cccc(NC(=O)c2oc3ccccc3c2NC(=O)c2ccc(OC(C)C)cc2)c1	/	/	0	-10	/
Nc1ccc(C(=O)OCc2nc3ccccc3s2)cc1	/	-3	/	/	-2
CC1CCCN(CCOc2ccc(Br)cc2)C1 (stereo not given)	63*	-19	0	-29	0
Cc1nnc(C)n1/N=C/c1ccc(O)cc1	-4	-6	0	2	0
Cc1ccc(-c2onc3ccc(C=O)cc23)cc1	2	59*	-1	0	10
CCN=c1scc(C)n1/N=C/c1ccc(O)c(O)c1O	-8	117*	32*	0	49*
COCC(=O)OC1CCn2c1nc1c2C(=O)C(C)=C(NC(C)=O)C1=O (stereo not given)	/	87*	/	/	?
Cc1ccc(OC(=O)c2cc(-c3ccc4c(c3)OCCO4)on2)c(C)c1	/	/	3	3	/
COc1ccc(Cc2nnc(SCC(=O)N(C)c3ccccc3)o2)cc1	66*	-3	-1	2	4
COC(=O)c1c(CSc2ccc(Cl)cc2)noc1C(=O)NCc1ccco1	38*	-12	0	-20	3
C=Cc1ccc(Cn2c(SCC(=O)N3CCN(c4ccc(F)cc4)CC3)nc3ccccc32)cc1	/	/	/	1	/
CCCCn1c(SCC(=O)Nc2cc(C)on2)nnc1-c1cccs1	6	-14	1	6	-4
COc1ccc(C(=O)c2cn(Cc3cccc(C)c3)c3cc4c(cc3c2=O)OCCO4)cc1OC	/	/	0	-1	/
Cc1n[nH]c(C)c1CCC(=O)N/N=C/c1cccc([N+](=O)[O-])c1	46*	-6	3	11	-1
O=C(Oc1ccc(-c2nnco2)cc1)N1CCCCC1	16	-9	1	34*	-2
O=C(CC(c1cccs1)N1Cc2ccccc2C1=O)Nc1cccc(F)c1 (stereo not given)	/	/	-1	7	/
COc1ccc(CCNC(=O)COC(=O)c2cccs2)cc1OC	7	2	-1	14	6
CN(C(=O)CSc1nc2ccc(NC(=O)COc3ccc(F)cc3)cc2s1)c1ccccc1	/	/	0	-1	/
Nc1ccc2oc(Cc3ccc(Cl)cc3)nc2c1	/	/	/	9	/
CC(C)NC(=O)c1ccc2c(c1)nc1n2CCCCC1	/	/	2	-7	/
CCN1CCN(c2ccc(S(=O)(=O)N3CCCCC3)cc2NC(=O)c2ccc([N+](=O)[O-])s2)CC1	10	74*	1	1	?
SMILES	D2 antag	D2 PAM-1	D2 ag-1	D2 PAM-2	D2 ag-2
Cc1ccccc1OCCN1CCC(Cc2ccccc2)CC1	46*	-20	0	-27	-3
COc1cccc(C(=O)O/N=C(\N)c2ccc([N+](=O)[O-])cc2)c1	-7	136*	0	1	?
Cc1ccc(C(=O)NCCn2cc(SCC(=O)Nc3cc(C)on3)c3ccccc32)cc1	32*	1	-1	-26	4
Cc1onc(-c2ccccc2)c1C(=O)NNC(=O)c1ccccc1	2	0	0	14	-6
Cc1cccc(/C=N/NC(=O)c2cc3c(s2)-c2ccccc2CC3)c1	32*	0	1	14	0
O=C(CCNS(=O)(=O)c1cccc(C(F)(F)F)c1)NC1CC1	13	0	-1	45*	-1
COc1ccc(Cc2nnc(SCC(=O)c3ccccc3)o2)cc1	8	-3	1	-2	-4
COc1ccc(N(C)S(=O)(=O)c2cccc(C(=O)NCC(c3cccs3)N(C)C)c2)cc1 (stereo not given)	46*	-37	1	-24	1
CCCCn1c(N)c(N(CCC(C)C)C(=O)c2cccc(S(=O)(=O)N3CCN(C)CC3)c2)c(=O)[nH]c1=O	34*	-15	0	-5	-5
CNS(=O)(=O)c1cn(CC(=O)N2CCN(c3cc(C)ccc3C)CC2)cc1S(=O)(=O)NC	/	/	-1	-5	/
Cc1cc(C)n(-c2ccc([N+](=O)[O-])cc2)n1	34*	-1	-1	-2	2
NC(=O)C1CCN(C(=O)NC2CC(=O)N(c3ccc4c(c3)OCCO4)C2)CC1 (stereo not given)	46*	-31	0	-8	-9
COc1ccc2c(c1)C(=O)N(c1ccccc1)C(=O)C2	13	20	1	31*	-3
CC1CCN(c2nn3c(=O)c(C(=O)NCCc4ccccc4)cnc3s2)CC1	/	/	0	-1	/
Cc1ccc(NS(=O)(=O)c2ccc(C)c(NC(=O)COc3ccccc3)c2)c(C)c1	67*	-1	-1	-4	-8
Brc1ccc(Nc2c3c(nc4nncn24)CCC3)cc1	/	/	-1	0	/
CCOc1cccc(-c2c(C(=O)N/N=C/c3ccncc3)nnn2-c2nonc2N)c1	-3	0	-1	0	4
c1ccc(CNc2nc3ccccc3n3cnnc23)cc1	-3	-3	0	41*	-2
CCc1cccc(NC(=O)Cn2cc(C(=O)c3ccncc3)c(=O)c3cc(C)c(C)cc32)c1	/	/	-2	-23	/
CC1(C(=O)NC2CCN(Cc3ccccc3)CC2)CCN1Cc1ccc(OC(F)(F)F)cc1 (stereo not given)	/	-23	/	/	-4
O=c1c2cc(N3CCOCC3)ccc2[nH]c(=S)n1CCCN1CCN(c2ccccc2F)CC1	84*	/	70*	-28	/
O=C(CSc1ccc(-c2ccccc2)nn1)Nc1ccc2c(c1)OCCO2	32*	-5	1	0	-1
Cc1ccc(/C(N)=N/OC(=O)c2ccc3c(c2)OCO3)cc1	0	27	0	0	6
c1ccc(-c2nc(NCc3ccco3)c3oc4ccccc4c3n2)cc1	-6	-7	0	33*	0
COc1cccc(CNC(=O)c2ccc3nc(-c4ccc(F)cc4)c(-c4ccc(F)cc4)nc3c2)c1	/	/	0	/	/
CCCCCn1c(=O)[nH]c2cc(C(=O)N3CCN(Cc4ccc5c(c4)OCO5)CC3)ccc2c1=O	14	-9	38*	-17	5
